From PubChem BioAssay AID1851 (National Center for Advancing Translational Sciences (NCATS), 2009) come the findings set out here.

About 4,000 (25%) of roughly 16,000 compounds were called active. Roughly 26% stayed inconclusive and do not appear here. These entries were drawn from the full list. Values without a mark were called inactive. The call rests on the fitted dose curve; in most records, active means well fitted curve in the direction sought with a large enough effect; inconclusive means small, poorly fitted or top-dose-only effect, or effect the other way; inactive means no such curve, though single readings can be large or run the other way.
On the % scale 0 is the no-effect control and ±100 the full control effect.

The target in the assay is Cytochrome P450 2C9 (Homo sapiens) (UniProt P11712). Kind of assay: Cytochrome panel assay with activity outcomes. The conditions noted are these: recombinant CYP, pro-luciferin dealkylation, luminescence, p450-cyp2c9; series mostly up to 57.1 µM.
Sequence of Cytochrome P450 2C9 (Homo sapiens) (P11712 whole entry, looked up): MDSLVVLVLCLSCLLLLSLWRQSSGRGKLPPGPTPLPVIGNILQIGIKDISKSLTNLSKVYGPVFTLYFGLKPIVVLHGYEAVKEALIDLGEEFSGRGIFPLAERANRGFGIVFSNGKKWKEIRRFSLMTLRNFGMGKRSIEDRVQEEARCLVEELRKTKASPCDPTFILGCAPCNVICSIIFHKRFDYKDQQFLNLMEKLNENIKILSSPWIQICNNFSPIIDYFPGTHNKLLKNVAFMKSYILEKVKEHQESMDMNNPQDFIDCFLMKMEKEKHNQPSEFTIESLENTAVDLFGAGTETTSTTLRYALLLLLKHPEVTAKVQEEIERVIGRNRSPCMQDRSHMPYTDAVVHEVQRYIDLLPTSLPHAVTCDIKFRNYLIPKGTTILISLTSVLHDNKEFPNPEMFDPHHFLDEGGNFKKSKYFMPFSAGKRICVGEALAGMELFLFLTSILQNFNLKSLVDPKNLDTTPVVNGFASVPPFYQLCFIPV
Broadly, the AC50 is the concentration at which the activity in the assay is half-maximal. With `CSC1=N/C(=C\c2ccc(Br)o2)C(=O)S1`, the AC50 is 39.8 µM (active). For `COc1ccccc1CNc1ncnc2ccc(-c3ccoc3)cc12`, the activity, negative = inhibition is -19.5% [at 2.29 µM]. Turning to `CC(C)(C)C(=O)[C@H]1[C@H](c2ccccc2)[C@@]2(N=C(c3ccccc3)OC2=O)C2c3ccccc3C=NN21` (stereo partly specified), the AC50 was 15.8 µM (active).

Take `CC(C)c1ccc(/C=C2\C=C(c3ccc4ccccc4c3)OC2=O)cc1`: the activity, negative = inhibition was -10% [at 11.4 µM].

For `CCc1cccc(CC)c1NC(=O)CN(CC(=O)O)CC(=O)O`, the AC50 entry was “inactive”. The same measure, in the same setting: the value for `CCOC(=O)CSC1=C(C#N)C(c2sccc2C)C(C(C)=O)=C(C)N1` (stereo unspecified) was 1.78 µM (active); that for `COn1c(SCc2cccc(Cl)c2)nc2ccccc2c1=O` was 1.78 µM (active). Consider `C[C@H](O)[C@H](O)[C@@H]1CNc2nc(N)[nH]c(=O)c2N1`, for which the AC50 entry was “inactive”. Still for that read-out and setting: the same measure for `O=C(OCc1ccc(Cl)cc1Cl)c1cccnc1Cl`: 17.8 µM (active); for `C/C(CC(=O)Nc1cc(C)ccn1)=N\NC(=O)COc1cccc(C)c1`: “inactive”; for `CC(=O)c1cccc(NC(=O)Oc2ccccc2)c1`: “inactive”. The same measure, in the same setting: the value for `Cc1cccc(N(CC(=O)NC2CCCC2)C(=O)c2cc3cc4cccc(C)c4nc3s2)c1C` was 0.794 µM (active).

Turning to `CC(C)N1CCN(c2ccc(OC[C@@H]3CO[C@@](Cn4cncn4)(c4ccc(Cl)cc4Cl)O3)cc2)CC1`, the activity, negative = inhibition is -13% [at 25.6 µM]. Turning to `CCc1ccc(/C=C\C(=O)N2CCc3ccccc3C2)cc1`, the half-maximal activity concentration (AC50) was 22.4 µM (active). For the compound `CCc1nnc(NS(=O)(=O)c2ccc(N=Cc3c(C)[nH]n(-c4ccc(C)cc4)c3=O)cc2)s1`, the AC50 is 8.91 µM (active). Turning to `CO[C@H]1COC(=O)[C@@H](CCSC)NC(=O)C/C=C\[C@@H](C)[C@H](OC)COC(=O)[C@@H](OCc2ccccc2)/C=C\[C@@H]1C`, the activity, negative = inhibition is 19.4% [at 11.4 µM]. On the same count and under the same terms, the value for `O=C(O)c1c[nH]c2c(ccc3[nH]cc(C(=O)O)c(=O)c32)c1=O` was 12.3% [at 11.4 µM]; that for `O=C(O)[C@H](Cc1c[nH]c2ccccc12)N1C(=O)c2ccccc2C1=O` was 6.23% [at 11.4 µM]. As to `CS(=O)(=O)c1ccccc1-c1nc(-c2cc(C(F)(F)F)cc(C(F)(F)F)c2)no1`, the AC50 result was “inactive”.

Turning to `COc1ncc2nc(-c3cn(C)c4ccccc34)c(=O)n(C)c2n1`, the AC50 entry is “inactive”. In the case of `O=P(Cc1cc[n+]([O-])cc1)(c1ccccc1)c1ccccc1`, the AC50 result is “inactive”. Take `CC1Cc2ccccc2N1Cc1nc2cc(C(F)(F)F)ccc2c(=O)[nH]1` (stereo unspecified): the AC50 is 5.01 µM (active). Regarding `CC(=O)c1[nH]c(C)c(C(C)=O)c1C`, the AC50 entry is “inactive”. As for `Nc1ncncc1-c1ccc([N+](=O)[O-])cc1`, the AC50 result is “inactive”. As for `CC(C)CC(=O)N[C@H](C(=O)N[C@H](C(=O)N[C@@H](CC(C)C)[C@H](O)CC(=O)N[C@@H](C)C(=O)N[C@@H](CC(C)C)[C@H](O)CC(=O)O)C(C)C)C(C)C`, the AC50 entry is “inactive”. Still for that read-out and setting: the value for `COc1cccc(Nc2ncc3nc(C)c(=O)n(C)c3n2)c1` was “inactive”. As for `c1nc(NCCc2cnc[nH]2)c2[nH]cnc2n1`, the activity, negative = inhibition is -20.1% [at 11.4 µM]. Turning to `C=CCn1c(SC(C)C(=O)NCc2ccc3c(c2)OCO3)nc2scc(-c3ccccc3)c2c1=O` (stereo unspecified), the AC50 is 2.51 µM (active). Consider `CCC(C)NC(=O)c1cnn2c(C)c3c(nc12)CCCC3` (stereo unspecified), for which the AC50 entry is “inactive”. Turning to `Fc1ccc(-c2csc(N3CCC(c4ccccc4)C3)n2)cc1` (stereo unspecified), the AC50 was 17.8 µM (active). Regarding `O=C1[C@H]2[C@H]3[C@H](O)[C@H](O)C/C(=N/OC[C@@H](O)COCc4ccco4)[C@@H]3CC[C@@H]2C(=O)N1C1CCCCC1`, the activity, negative = inhibition is -9.96% [at 11.4 µM]. Still for that read-out and setting: the value for `CO[C@@H]1COC(=O)C/C=C\[C@H](C)COC(=O)[C@H](C)NC(=O)C/C=C\[C@H]1C` was -7.79% [at 11.4 µM].

For `COCCNc1nc(-c2ccc(C(=O)N(C)C)cc2)nc2ccccc12`, the activity, negative = inhibition was -2.68% [at 2.29 µM].

Turning to `CCCCOC(=O)c1ccc(O)cc1`, the AC50 entry was “inactive”. Turning to `O=C1Nc2ccccc2C1=Nc1cccc2ncccc12`, the activity, negative = inhibition was 17.9% [at 11.4 µM]. In the case of `CC(C)n1c(N2CCN(C(=O)Nc3ccccc3)CC2)nc2ccccc21`, the AC50 was 6.31 µM (active). Same read-out and setting: the same measure for `O=C(CSCc1ccccc1Cl)NNC(=O)c1ccccc1`: “inactive”. Turning to `COc1ccc(Cl)cc1N=Nc1ncc[nH]1`, the AC50 entry was “inactive”. For the compound `CO[C@]1(NC(=O)CSCC#N)C(=O)N2C(C(=O)O)=C(CSc3nnnn3C)CS[C@H]21`, the AC50 result was “inactive”. Same read-out and setting: the value for `COCC(=O)N1CCC2(CCCN(C(=O)Nc3ccccc3)C2)CC1` was “inactive”. Regarding `O=C(Nc1cccc(C(F)(F)F)c1)c1ccc(Cn2cc(Br)cn2)o1`, the AC50 is 8.91 µM (active). Take `CCCOc1ccc(C(=O)CCNc2ccc(C)c(Cl)c2)cc1`: the AC50 entry is “inactive”. Still for that read-out and setting: the same measure for `Cc1ccc(/C=C/C(=O)N2CC(C)CC(C)C2)o1` (stereo unspecified): 15.8 µM (active); for `COc1ccc(C2C(C(=O)c3ccco3)=C(O)C(=O)N2Cc2cccnc2)cc1OC` (stereo unspecified): “inactive”; for `O=C(CN1CCN(c2ccc(Cl)cc2)CC1)Nc1ccc(F)c(F)c1`: 3.55 µM (active). In the case of `CC(=O)N(O)CCCCCNC(=O)CCC(=O)N(O)CCCCCNC(=O)CCC(=O)N(O)CCCCCN`, the activity, negative = inhibition was -3.39% [at 25.6 µM]. Turning to `COc1ccc(S(=O)(=O)Nc2ccc(S(=O)(=O)N3CCCCC3)cc2)cc1C`, the half-maximal activity concentration (AC50) is 0.355 µM (active). Still for that read-out and setting: the value for `CCOc1ccc(-c2cc(CCCC(=O)Nc3cc(OC)ccc3OC)no2)cc1` was 2.24 µM (active).

With `CC(C)[C@H](NC(=O)OC(C)(C)C)[C@@H](O)CC(=O)OC(C)(C)C`, the activity, negative = inhibition is 20.6% [at 11.4 µM]. As for `CCC(CC)C(=O)NCCN1CCN(C(=O)C(CC)CC)CC1`, the AC50 result was “inactive”.

Consider `O=C1NCCc2c1[nH]c1ccccc21`, for which the AC50 result is “inactive”.
